Reference: PubChem BioAssay (NCI)
Compounds without any hit were thinned out: in the full panel of roughly 79,000, 15% have a hit. Active and inactive are the calls of the source. Rule as the data show it: active = growth inhibition above about 70%; inactive = the rest.

Columns and labels:
[1] = NCI Yeast Anticancer Drug Screen. Data for the rad50 strain (AID 155);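 also: 0% = growth of vehicle-only cultures of the same strain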; settings: S. cerevisiae rad50 strain growth inhibition; at 50.0 µM; stronger effect = higher value
Summary of the method: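 Readout: growth inhibition relative to vehicle-treated cultures. Compound exposure was carried out in a genetically defined yeast strain deficient in DNA damage repair.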

[2] = NCI Yeast Anticancer Drug Screen. Data for the mec2-1 strain (AID 157); settings: S. cerevisiae mec2-1 strain, at 50.0 µM, stronger effect = higher value
Summary of the method: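 Growth inhibition is read against vehicle-treated controls after compound exposure of the mec2-1 yeast strain, which is defective in DNA damage repair or cell cycle control.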

[3] = NCI Yeast Anticancer Drug Screen. Data for the sgs1 mgt1 strain (AID 161);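 also: 0% = growth of cultures given vehicle only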; settings: S. cerevisiae sgs1 mgt1 strain, at 50.0 µM, stronger effect = higher value
Summary of the method: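 Yeast cells carrying a defined DNA-repair defect were exposed to test compounds. Growth inhibition was measured relative to vehicle-treated controls.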

[4] = NCI Yeast Anticancer Drug Screen. Data for the cln2 rad14 strain (AID 165);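 also: 0% = growth equal to vehicle treated cultures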; settings: S. cerevisiae cln2 rad14 strain, at 50.0 µM, stronger effect = higher value
Summary of the method: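 Growth inhibition, relative to vehicle-treated controls, is the read-out. The test organism is a yeast strain with defined genetic alterations, cln2 rad14.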

[5] = NCI Yeast Anticancer Drug Screen. Data for the bub3 strain (AID 167); settings: S. cerevisiae bub3 mutant strain, at 50.0 µM, stronger effect = higher value
Summary of the method: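 Readout: yeast growth inhibition, expressed relative to vehicle-only wells. The test organism is a mutant strain from a panel with lesions in DNA repair or checkpoint genes.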

[6] = NCI Yeast Anticancer Drug Screen. Data for the mlh1 rad18 strain (AID 175); settings: S. cerevisiae mlh1 rad18 strain growth inhibition; at 50.0 µM; stronger effect = higher value
Summary of the method: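 Cells of a genetically altered yeast strain, deficient in DNA damage repair, were treated with compound. Their growth was then compared with that of vehicle-treated cultures to give inhibition.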

Measured: growth inhibition

CN(c1ccccc1)c1nc(=[N+]2CCCC2)ss1
inactive: [1] 11.6% | [2] -1.3% | [3] -11.8% | [4] 0.9% | [5] 7.75% | [6] 24.6%

Nc1ccc([N+](=O)[O-])cc1N
inactive: [1] 9.15% | [2] -14.7% | [3] -12.8% | [4] -36.9% | [5] -17.4% | [6] 10.2%

O=C(NCCc1ccccn1)c1ccc2cc(C(=O)N3CC(CCl)c4ccc([N+](=O)[O-])cc43)[nH]c2c1 (configuration not stated)
inactive: [1] 8.65% | [2] -2% | [3] 3.95% | [4] 12.4% | [5] 2.95% | [6] -76.3%

[N-]=[N+]=NC(=O)Nc1ccccc1F
inactive: [1] -6.4% | [2] -1.1% | [3] -14.6% | [4] -19.3% | [5] -19.6% | [6] 16.1%

C=CC(=O)OC(C)C
inactive: [1] 21.6% | [2] 11.2% | [3] 2.35% | [4] -1.7% | [5] 33.8% | [6] 15.8%

CCc1c2c(c(C)n1C)C(c1ccccc1)=NCC(=O)N2
inactive: [1] 8.1% | [2] 21.1% | [3] 21.7% | [4] -7.1% | [5] 13.4% | [6] 3%

O=[As](O)(O)c1ccc(N=Nc2ccccc2)cc1
inactive: [1] -4.25% | [2] -14.2% | [3] -6.05% | [4] -19.9% | [5] 5.75% | [6] -17.2%

CC(=O)C1=C(O)C2C3c4c[nH]c5cccc(c45)CC3C(C)(C)N2C1=O (configuration not stated)
inactive: [1] 22.6% | [2] -11% | [3] 23.9% | [4] -12.8% | [5] 15% | [6] 21.8%

CC(Cc1ccc(O)cc1)NCC(O)c1cc(O)cc(O)c1 (configuration not stated)
inactive: [1] 9.65% | [2] 13.2% | [3] 6.95% | [4] -8.45% | [5] 16.4% | [6] 6.55%

CCOP(=O)(OCC)SC#N
inactive: [1] 15.1% | [2] -2.85% | [3] -6.4% | [4] 6.5% | [5] -1.05% | [6] 16.1%

Clc1cccc(Cl)c1C(Cl)Cl
inactive: [1] -7.45% | [2] -17.2% | [3] -3.15% | [4] -4.4% | [5] -6.65% | [6] -11.2%

Cc1ccc2c(c1)C(=S)N1CSCC1c1nncn1-2 (configuration not stated)
inactive: [1] 30.6% | [2] 30% | [3] 28.9% | [4] 20.9% | [5] 13.4% | [6] 35.8%

CCCCS(=O)(=O)Cl
inactive: [1] 34.5% | [2] 13.2% | [3] 9.8% | [4] -12.5% | [5] 29.8% | [6] 25.9%

NP(=O)(OCCC(OCc1ccccc1)OCc1ccccc1)N(CCCl)CCCl (configuration not stated)
inactive: [1] 54.6% | [2] 9.1% | [3] 54.6% | [4] 48.5% | [5] 6.2% | [6] 31.8%

CC(C)CC1N=C(NN=C(CCl)CCl)SP1(=O)NCCCCCCNP1(=O)SC(NN=C(CCl)CCl)=NC1CC(C)C (configuration not stated)
inactive: [1] 2.95% | [2] 12.1% | [3] 11.4% | [4] -11.7% | [5] 15.9% | [6] 13.8%

COc1cc(C2c3cc4c(cc3OC(O)C2C)OCO4)cc(OC)c1O (configuration not stated)
inactive: [1] -13.2% | [2] -49.9% | [3] -23.9% | [4] 8.25% | [5] -2.9% | [6] -5.75%

N#CN=C(N)NC#N
inactive: [1] 24.1% | [2] 12.9% | [3] 7.3% | [4] 0.55% | [5] 13.8% | [6] 17.1%

COc1ccc(S(=O)(=O)F)cc1NC(=O)CCc1ccc(N2C(N)=NC(N)=NC2(C)C)cc1Cl
inactive: [4] 16.2% | [5] 4.7% | [6] 65.2%
active: [1] 79.8% | [2] 78.5% | [3] 86.8%

CCN(CC)CCN(CC)CC.CCN(CC)CCN(CC)CC.[Cu+2].[Cu+2].[O-][Cl+3]([O-])([O-])[O-].[OH3+].[OH3+]
inactive: [1] -2.85% | [2] 1.85% | [3] -0.35% | [4] 16.1% | [5] 12.6% | [6] 15.7%

COc1ccc2c(C3(O)CCNCC3)c[nH]c2c1
inactive: [1] 0.1% | [2] -1.3% | [3] -3.7% | [4] 2.75% | [5] -3.7% | [6] 3.8%

O=[N+]([O-])c1ccccc1CBr
inactive: [1] 52.8% | [2] 34.5% | [3] 57% | [4] 34.9% | [5] 33.5% | [6] 42%

CCOC(C(=O)O)(c1ccccc1)c1ccccc1
inactive: [1] -0.55% | [2] 22.2% | [3] 18.5% | [4] -10.1% | [5] 19.5% | [6] 22.8%

NC(=O)Nc1cc(NC(N)=O)cc(N(CCCl)CCCl)c1
inactive: [1] -7% | [2] -19.7% | [3] -20.1% | [4] -7.15% | [5] -15.7% | [6] -24.1%

CN(C)c1ccc(/C=C/C=C\C2=CC(=C\C=C/C=C3C=CC(=[N+](C)C)C=C3)/Sc3ccccc32)cc1
inactive: [1] -36.4% | [2] -45.9% | [3] -63.7% | [4] -29.6% | [5] -27.4% | [6] -55.3%

CC1=C2[C@H]3OC(=O)[C@@H](C)[C@@H]3CC[C@@]2(C)C=CC1=O
inactive: [1] 20.6% | [2] 5.9% | [3] 1.15% | [4] 15.2% | [5] 2.25% | [6] 12.6%

CCC[CH2][Sn]([CH2]CCC)([n]1cncn1)[n]1cncn1
active: [1] 92.2% | [2] 96.1% | [3] 93.7% | [4] 78.2% | [5] 88.5% | [6] 93.8%

ICc1nc2ccccc2[nH]1
inactive: [1] 15.6% | [2] -3.6% | [3] 3.65% | [4] -1.75% | [5] -14.5% | [6] 6.1%

Cc1ccc(NC(=O)/C=C/c2ccc([N+](=O)[O-])cc2)cc1S(=O)(=O)F
inactive: [1] -2.05% | [2] 27.9% | [3] 30% | [4] -5.6% | [5] 45% | [6] 15.2%

CCOP(=O)(Cc1ccc(N)cc1)OCC
inactive: [1] -23% | [2] -34% | [3] -21.2% | [4] 19.9% | [5] -23.9% | [6] -14.2%

CCN1C(=O)NC(=O)C(C)(N2CCCCC2)C1=O (configuration not stated)
inactive: [1] 13.4% | [2] 5.3% | [3] 25.9% | [4] 15.2% | [5] 10.7% | [6] 28.7%

O=[N+]([O-])c1ccc(Cl)c(OCCCOc2ccc(S(=O)(=O)F)cc2)c1
inactive: [1] -8.7% | [2] -6.9% | [3] 8.05% | [4] 3.7% | [5] -3.75% | [6] 7.85%

CCOP(=S)(OCC)Oc1cnn(C)c(=S)c1Cl
inactive: [1] 12.8% | [2] -18.6% | [3] -0.85% | [4] 10.3% | [5] -4.85% | [6] 8.05%

CC(=O)CCC(=O)O
inactive: [1] -7.05% | [2] 0.55% | [3] -39.2% | [4] 16.1% | [5] -7.25% | [6] -19.9%

NC1CC=C(COC(=O)C(O)(c2ccccc2)C2CC2)CC1 (configuration not stated)
inactive: [1] -12.9% | [2] -14.7% | [3] -23.6% | [4] 3.65% | [5] -7.4% | [6] -31.4%

NC(=O)C[CH2][Sn]([Cl])([Cl])[CH2]CC(N)=O
inactive: [1] -5.65% | [2] -5.5% | [3] 3.55% | [4] 5.3% | [5] 7.9% | [6] -7%

Cc1ccc(OP(=O)(Oc2ccc(C)cc2)Oc2ccc(C)cc2)cc1.Cc1ccc(OP(=O)(Oc2ccc(C)cc2)Oc2ccc(C)cc2)cc1.Cc1ccc(OP(=O)(Oc2ccc(C)cc2)Oc2ccc(C)cc2)cc1.Cc1ccc(OP(=O)(Oc2ccc(C)cc2)Oc2ccc(C)cc2)cc1.[Cr+3].[O-][Cl+3]([O-])([O-])O
inactive: [1] 0.95% | [2] -2.2% | [3] 0.15% | [4] -3.05% | [5] -4.35% | [6] -3.55%

OC1C2CCC1C(N1CCOCC1)CC2 (configuration not stated)
inactive: [1] 0.25% | [2] 3.85% | [3] 8.05% | [4] -7.15% | [5] 18.5% | [6] 5.5%

CCCCC[CH2][Sn](=[O])[CH2]CCCCC
inactive: [1] 8.25% | [2] 3.35% | [3] -9.4% | [4] -24.6% | [5] 6.8% | [6] -11.4%

CCC(=O)OC1(c2ccccc2)CCN(CCC(O)c2ccccc2)CC1C (configuration not stated)
inactive: [1] -14.9% | [2] -1.45% | [3] 1.45% | [4] -34.9% | [5] 1.1% | [6] 6.2%

CCCCOP(=O)(O)OCCCC.[V]
inactive: [1] -0.55% | [2] -1.55% | [3] -1.55% | [4] -17.1% | [5] -10.9% | [6] 0.65%

[C-]#[O+].[C-]#[O+].[C-]#[O+].[C-]#[O+].[Mo].c1ccc([As](CC[As](c2ccccc2)c2ccccc2)c2ccccc2)cc1
inactive: [1] 3.4% | [2] -0.4% | [3] -5.8% | [4] -5.7% | [5] 1.15% | [6] 6.6%

ClC12OOC(c3ccccc3)(O1)C(c1ccccc1)c1ccccc12 (configuration not stated)
inactive: [1] 14.2% | [2] 24.1% | [3] 34.9% | [4] 51.9% | [5] 10.8% | [6] 44.5%
